Compound activity: PubChem, Buhrlage Lab, Dana-Farber Cancer Institute and Novartis Institutes for BioMedical Research (Cambridge, Mass)
Most compounds without a hit are left out; they make up all but 11% or so of the library.
USP28 inh: inhibitors of human USP28 deubiquitinase | Q96RU2 | purified USP28, Ub-rhodamine cleavage fluorescence, 30 min | inhibition, % at 25 µM | hit rate 3% among 47,000 | AID 1645857
USP30 inh: inhibitors of human USP30 deubiquitinase; AID 1645860; hit rate 5.3% among 47,000; purified USP30, Ub-rhodamine cleavage fluorescence; Q70CQ3; inhibition, % at 25 µM
USP17 inh: inhibitors of human USP17 deubiquitinase; inhibition, % at 50 µM; hit rate 6.5% among 47,000; purified USP17, Ub-rhodamine cleavage fluorescence, 3 h; A8MUK1
Target sequence (A8MUK1 whole entry, looked up): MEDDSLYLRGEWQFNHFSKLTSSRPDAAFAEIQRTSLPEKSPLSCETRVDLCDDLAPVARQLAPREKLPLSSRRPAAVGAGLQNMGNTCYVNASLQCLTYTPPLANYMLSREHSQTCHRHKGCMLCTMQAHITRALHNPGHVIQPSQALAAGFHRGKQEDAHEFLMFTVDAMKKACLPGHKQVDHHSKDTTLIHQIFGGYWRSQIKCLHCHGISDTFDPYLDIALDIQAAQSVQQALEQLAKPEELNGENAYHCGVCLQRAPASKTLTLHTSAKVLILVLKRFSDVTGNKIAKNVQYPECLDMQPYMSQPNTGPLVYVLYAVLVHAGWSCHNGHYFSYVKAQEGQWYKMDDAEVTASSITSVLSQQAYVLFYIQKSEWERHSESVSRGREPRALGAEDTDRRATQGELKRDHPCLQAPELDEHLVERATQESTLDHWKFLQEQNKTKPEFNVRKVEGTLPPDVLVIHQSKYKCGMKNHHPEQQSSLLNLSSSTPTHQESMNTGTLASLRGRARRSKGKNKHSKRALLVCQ
A number is an active result; - = inactive; . = no result shown. Rule as the data show it: active = inhibition above about 30%; inactive = the rest.

SMILES	USP28 inh	USP30 inh	USP17 inh
CC(=O)c1ccc(NC(=O)CSc2ccc3nnc(-c4ccncc4)n3n2)cc1	.	.	-
Cn1c(C(=O)N2CCCC(Cc3cccnc3)C2)cc(=O)n(C)c1=O (configuration not stated)	-	-	-
COc1cc(OC)c(C(=O)Nc2cc(S(=O)(=O)N3CCCCC3)ccc2C)cc1OC	-	-	-
Cc1c(C(=O)NCc2ccc(Cl)cc2)sc2ncnc(N3CCCC3)c12	31	43	-
COc1ccc(OC)c(NC(=O)CN2c3ccccc3S(=O)(=O)c3ccccc32)c1	-	-	-
O=C(CSc1nnc(-c2c[nH]c3ccccc23)n1C1CC1)N(C1CCCC1)C1CCS(=O)(=O)C1 (configuration not stated)	-	-	-
CC(=O)/C=C/C1(O)C(C)=CC(=O)CC1(C)C (configuration not stated)	-	33	-
COc1ccc(OC)c(NC(=O)CN2CCC(c3nc4ccccc4[nH]3)CC2)c1	-	-	-
COc1ccc(C)cc1-n1c(SCC(C)=O)nc2ccccc2c1=O	-	-	-
CCn1c(CN2CCN(Cc3ccccc3)CC2)nc2ccccc21	-	-	-
CCOC(=O)N1CCN(S(=O)(=O)c2ccc(F)c(C(=O)Nc3ccccc3Cl)c2)CC1	-	36	-
CC(C)Nc1nc2c(cc1C(=O)N(C)C)CCN(c1ncc(F)cn1)CC2	-	-	-
O=C(NCCc1ccccc1)[C@@H]1Cc2c([nH]c3ccccc23)C2c3ccccc3C(=O)N21 (some centres not stated)	-	-	-
CC(C)(C)c1ccc(Cn2nnc3c(=O)[nH]c(C4CCN(S(=O)(=O)c5ccc(S(=O)(=O)NC6CC6)cc5)CC4)nc32)cc1	32	-	64
CCCCCC[C@](C)(O)C(=O)C1=CC(OC)(C(C)C)NC1=O (some centres not stated)	-	-	-
Cc1cc(C(=O)N2CC(C(=O)Nc3cc(Cl)ccc3C#N)C2)no1	-	-	-
Cc1ccc(NS(=O)(=O)c2cccc(C(=O)NC3CCN(Cc4ccccc4)CC3)c2)c(C)c1	-	-	-
O=C(Nc1ccc2c(c1)OCO2)c1cccc(S(=O)(=O)N2CCCCCC2)c1	-	-	-
Cc1nc(SCc2ccccc2)nc2c1CCN2c1ccccc1	-	-	-
O=C(Nc1sc2c(c1-c1nc3ccccc3[nH]1)CCCC2)C1CC(=O)N(Cc2ccccc2)C1 (configuration not stated)	-	-	38
Cc1c(OCc2ccc(Cl)cc2Cl)ccc2c1OC(C)(C)CC2=O	-	-	-
COc1ccc(/C=N/OCc2nc3c4c(ncn3n2)Oc2c(c(C)nn2-c2ccccc2)C4c2ccco2)cc1 (configuration not stated)	-	42	-
O=c1c(-c2nc(C3CC3)no2)cccn1Cc1c(F)cccc1Cl	85	-	-
COc1ccc(S(=O)(=O)N2CCC(C(=O)Nc3ccc4c(c3)OCO4)CC2)cc1	38	-	-
Cc1nc(-c2ccccc2)sc1C(=O)/C=C/c1ccccc1[N+](=O)[O-]	-	38	-
SMILES	USP28 inh	USP30 inh	USP17 inh
CC(C(=O)N1CCC(c2onc3c2CCCC3)CC1)c1ccccc1 (configuration not stated)	-	-	-
CCc1nc2c(NC(=O)NCc3ccc(OC)cc3)cccn2n1	-	-	-
CCOc1ccccc1C(=O)NCc1c(C)nc2sc(C)nn12	-	-	-
CCC(Sc1ccc2nnc(-c3ccccn3)n2n1)C(=O)O (configuration not stated)	-	-	-
O=C(Cc1nnc(-c2cnccn2)o1)Nc1ccc(Cl)cc1	-	38	-
COC1CCN([C@@H]2[C@@H](O)[C@H](Oc3cccnc3)C[C@H]2NC(=O)c2cccnc2)CC1	-	-	-
Cc1ccccc1NC(=O)CNc1nc(Nc2ccccc2)nc(Nc2ccccc2)n1	-	-	65
COc1ccc(-n2cc(-c3cnccn3)cn2)cc1	-	-	-
Cc1sc(NC(=O)CN2CCCCC2)nc1-c1ccc2c(c1)CCN2C(=O)c1cccc(F)c1	-	-	36.4
Cc1cc(Nc2nc3ccccc3nc2N2CCCCC2)n(-c2ccccc2)n1	-	-	-
O=C(C1CCCN(S(=O)(=O)c2cccnc2)C1)N1CCc2ccccc2C1 (configuration not stated)	-	-	-
COc1ccc(NC(=O)Cn2c(=O)n(C3CCCC3)c(=O)c3cc(OC)c(OC)cc32)cc1OC	-	-	39.5
Cc1cccc(CNC(=O)c2cccc(-c3cnc(N4CCCC4)nc3)c2)c1	-	-	-
COc1cccc(CN2C(=O)c3ccccc3S2(=O)=O)c1	-	-	-
Cc1ccccc1CNC(=O)C1CCCN(c2cnc3nccnc3c2)C1 (configuration not stated)	-	-	-
COc1ccc(NC(=O)CCCCn2c(=O)[nH]c3ccccc3c2=O)cc1OC	-	-	-
Cn1cc(C2c3ccccc3C(=O)N2CC(=O)NCc2ccc(F)cc2)c2ccccc21 (configuration not stated)	-	-	.
Cc1ccc(C2CC(c3ccccc3)n3ncnc3N2C(=O)c2ccccc2)cc1 (configuration not stated)	-	-	-
Cc1cccc(OCCCn2c(CN(C)C(=O)c3ccco3)nc3ccccc32)c1	-	-	-
Cc1cccc(NC(=O)CCn2nc(C)c(S(=O)(=O)N3CCOCC3)c2C)c1	-	-	-
Cc1cccc(NC(=O)Cn2cnc(-c3noc(-c4ccccc4)n3)c2)c1C	38.9	43.5	-
CCOc1ccc(CC(=O)Nc2cc(N3CCCS3(=O)=O)ccc2C)cc1	-	43	-
COc1ccc(-c2nc3c4c(ncn3n2)Oc2c(c(C)nn2-c2ccccc2)C4c2ccc(OC)c(OC)c2)cc1 (configuration not stated)	-	-	-
O=c1[nH]c2ccccc2cc1CN(c1ccccc1)S(=O)(=O)c1ccc(Cl)cc1	-	-	48
CSc1ccccc1C(=O)Nc1c(C(N)=O)oc2ccccc12	30	-	-
SMILES	USP28 inh	USP30 inh	USP17 inh
CCN(CC)CCNC(=O)c1cn(CC)c2ccc(S(=O)(=O)N3CCCC3)cc2c1=O	-	-	-
Cc1nc(-c2ccc(NC(=O)N3CCN(c4cccc(Cl)c4)CC3)cc2)no1	-	-	-
COc1ccc(CC(=O)Nc2cc(-c3ccccn3)no2)cc1	-	-	-
O=C(CSc1nc(-c2ccccc2)c2ccccc2n1)NCc1ccc2c(c1)OCO2	-	-	-
O=C(CCc1nnc2n(CCc3ccccc3)c(=O)c3ccccc3n12)NCC1CCCO1 (configuration not stated)	-	-	-
Cc1ccc(CN2C[C@@H]3c4nc(Nc5ccccc5)ncc4CS(=O)(=O)[C@@H]3C2)cc1	-	-	-
CCOc1ccccc1NC(=O)Cn1nnc(C(=O)Nc2cc(C)cc(C)c2)c1N	-	-	.
CCC(C(O)C/C=C(\C)C(O)CC(OC)C(C)C(=O)NC(C(=O)N[C@H]1C(=O)O[C@@H](c2ccccc2)[C@@H]1C)C(C)C)C(O)C(C)/C=C/C=C/[C@@H]1C[C@H](OC)C[C@@](CC/C(C)=C/C=C/[C@H]2CO[C@H](C)[C@@](C)(O)[C@H]2O)(OC)O1 (some centres not stated)	-	-	-
O=c1ccc(-c2nc(C3CC3)no2)cn1Cc1cc(=O)n2ccccc2n1	-	-	-
Cc1[nH]nc(NC(=O)C2COc3ccccc3O2)c1-c1ccccc1 (configuration not stated)	53	-	39
Cc1c(O)cc(O)cc1O	-	-	54
